Tg IFNy HTS = T. gondii growth inhibition under IFN-gamma. Toxoplasma gondii growth in IFN-gamma-treated host cells; active compounds read low. activity change, negative = inhibition, % (test concentration not listed). 3.8% of 69,000 active; in the data active = activity change below about -70%, passing the limit was not always enough;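 also: host cells are HeLa cells infected with Toxoplasma gondii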
Starred values were filed as active, the others as inactive; i = inactive; ! = not confirmed by another sample. The entries come from a sample that favours hits as a whole.

SMILES	Tg IFNy HTS
CS(=O)(=O)N1CC2(CCN(Cc3ccsc3)C2)C1	-3
c1cncc(OC2COC3(CCN(Cc4cnc[nH]4)C3)C2)c1 (stereo unspecified)	6
CC[C@@]1(O)C(=O)OCc2c1cc1n(c2=O)Cc2cc3ccccc3nc2-1	-88*
c1cncc(CN2CCOCC3(CCC(CN4CCCC4)O3)C2)c1 (stereo unspecified)	44
CC(C)S(=O)(=O)N1CCCC2(CCNC2)C1 (stereo unspecified)	12
C#CC(C)(O)CC (stereo unspecified)	20
COCCNC(=O)c1cc2cccnc2n(Cc2ccccc2F)c1=O	85
C[C@@H]1C[C@@H]([C@H](O)CC2CC(=O)NC(=O)C2)C(=O)[C@@H](C)C1	-79*
Cc1noc(C)c1CN1C[C@@H]2COC[C@@]2(CNS(C)(=O)=O)C1	-1
CC1OC(OC2CC(O)C3(CO)C4C(O)CC5(C)C(C6=CC(=O)OC6)CCC5(O)C4CCC3(O)C2)C(O)C(O)C1O (stereo unspecified)	-81*
O=C(NCCc1ccccc1)c1cc2cccnc2n(Cc2ccc(F)cc2)c1=O	121
Cc1noc(C)c1CN1CC2CC(C1)N(C(=O)c1ccco1)C2 (stereo unspecified)	135
N#CC1(C(=O)NCC2CCC3(CCNCC3)O2)CC1 (stereo unspecified)	-60
C[C@@H]1O[C@@H](O[C@@H]2C=C3CCC4C(CC[C@]5(C)[C@@H](c6ccc(=O)oc6)CC[C@]45O)[C@@]3(C)CC2)C(O)C(O)[C@H]1O (stereo partly specified)	-80*
COc1ccc2n[nH]c(CN3C[C@@H]4[C@H](C3)[C@H]3CC[C@@H]4O3)c2c1	27
Cc1ccc(C)c(NC(=O)c2c(O)c3cccnc3n(Cc3ccccc3)c2=O)c1	79
O=C(C1CC=CC1)N1CCC2(CCCNC2)CC1	-67
Cc1nnc2ccc(-c3cccc(C(F)(F)F)c3)nn12	-80*
COc1ccc(CCNC(=O)c2cc3cccnc3n(Cc3ccc(F)cc3)c2=O)cc1OC	-43
COc1ccc(C2=NCC(=O)N(Cc3nc(-c4ccccc4)oc3C)c3sccc32)cc1	-95*
Cc1ccc(NC(=O)c2c(O)c3cccnc3n(Cc3ccccc3)c2=O)cc1	315
COc1ncccc1CN1CCN2CCN(C)CC2C1 (stereo unspecified)	0
COc1cc2c(cc1OC)[C@@]13CCN4CC5=CCOC6CC(=O)N2C1[C@H]6[C@H]5C[C@H]43 (stereo partly specified)	-24
c1ccc([C@@H]2CN(c3nnnn3-c3ccccc3)[C@@H]3C4CCN(CC4)[C@@H]32)cc1	1
CN1C(=O)C2(CCN(Cc3cc4n(n3)CCNC4)CC2)c2ccccc21	-3
SMILES	Tg IFNy HTS
O=C([C@@H]1N[C@@H]2c3cccc(=O)n3C[C@@H]2[C@H]1CO)N1CCCCC1	-4
O=C(Nc1ccccc1)c1cc2cccnc2n(Cc2ccccc2F)c1=O	81
Cc1nccc2c1[nH]c1ccccc12	1
COc1ccc2c(c1)C1(CCN(C(=O)c3nn(C)c4ccccc34)CC1)CC2CC(=O)O (stereo unspecified)	-74*
Nc1cc2nc3ccccc3nc2cc1O	i
C[C@H]1CNCCc2ccc(Cl)cc21	15
CCCN(CCC)C1CCc2cccc(O)c2C1 (stereo unspecified)	16
N#Cc1ccccc1-c1cc(-c2ccccn2)cn(-c2ccccc2)c1=O	7
CCC1(O)C(=O)OCc2c1cc1n(c2=O)Cc2cc3ccccc3nc2-1 (stereo unspecified)	-106*
O=C(O)CN1CC2(CCN(c3nccs3)C2)C1	-1
C/C1=C/C[C@@H](/C(C)=C/c2csc(C)n2)OC(=O)C[C@H](O)C(C)(C)C(=O)[C@H](C)[C@@H](O)[C@@H](C)CCC1	-60
C[C@]12CCC3C(CC[C@]4(O)C[C@@H](O)CC[C@]34C=O)[C@@]1(O)CCC2C1=CC(=O)OC1 (stereo partly specified)	-84*!
Cc1c2ccncc2c(C)c2c1[nH]c1ccccc12	-80*
O=Cc1cn(Cc2ccc(F)cc2)c2ccccc12	-3
COc1ccc2c(c1)C1(CCN(C(=O)c3scnc3C)CC1)CC2CC(=O)O (stereo unspecified)	-9
C[C@]12[C@H](O)CC3C(CC[C@@H]4C[C@@H](O)CC[C@]34C)[C@@]1(O)CC[C@@H]2C1=CC(=O)OC1 (stereo partly specified)	-79*
CC(C)CCNC(=O)c1cc2cccnc2n(Cc2ccc(F)cc2)c1=O	-25
CN(C)CCNC(=O)c1cc2cccnc2n(Cc2ccccc2)c1=O	-11
CN(C)C(=O)C1CCC2(CCNCC2)CO1 (stereo unspecified)	-18
Cc1cccc(NC(=O)c2c(O)c3cccnc3n(Cc3ccccc3)c2=O)c1C	15
Cc1cccc(NC(=O)c2c(O)c3cccnc3n(Cc3ccccc3)c2=O)c1	139
O=C(/C=C/c1ccc(Cl)cc1)C1C(=O)NC23CCCCC2C1c1ccccc1O3 (stereo unspecified)	12
C=CC1CN2CCC1CC2[C@@H](OC(=O)c1ccc(OC)cc1)c1ccnc2ccccc12 (stereo partly specified)	1
OC1CCCCC1N1CCC(c2ccccc2)CC1 (stereo unspecified)	10
CCC(C)C(=O)O[C@H]1[C@H](O)C2C(CN3CC(C)CCC3[C@@]2(C)O)C2C[C@]34O[C@]5(O)C(OC(=O)C(C)(O)CC)CC[C@@]3(C)C5C(OC(C)=O)[C@@H](OC(C)=O)C4[C@@]21O (stereo partly specified)	-19
SMILES	Tg IFNy HTS
c1ccc2c(c1)[nH]c1cnccc12	29
Cc1cccc(CN2CC[C@H]3[C@@H]2CCN3S(=O)(=O)C2CC2)n1	-36
COc1ccc(CN2C[C@H]3OCCN(c4ncccn4)[C@H]3C2)cc1	-30
O=C(Nc1ccc(F)cc1Cl)c1c(O)c2cccnc2n(Cc2ccccc2)c1=O	142
COC(=O)c1ccccc1NC(=O)c1cc2cccnc2n(Cc2ccc(F)cc2)c1=O	28
CCOP(=S)(OCC)Oc1nc(Cl)c(Cl)cc1Cl	-76*!
Cc1cccc(CN2C(=O)C[C@H]3[C@H]2CCN3Cc2cccs2)n1	-93*
C[C@@H]1O[C@@H](O[C@H]2CC[C@]3(C=O)C4CC[C@]5(C)[C@@H](C6=CC(=O)OC6)CC[C@]5(O)C4CC[C@]3(O)C2)[C@H](O)[C@H](O)[C@H]1O (stereo partly specified)	-65
COCC(C)NC(=O)c1cc2cccnc2n(Cc2ccc(F)cc2)c1=O (stereo unspecified)	-50
Cc1nn(Cc2ccccc2Cl)c(=N)s1	9
O=c1ccc2[nH]cc(C3=CCNCC3)c2[nH]1	7
O=C(Nc1cccc(Cl)c1)c1cc2cccnc2n(Cc2ccccc2F)c1=O	77
C[C@]12CCC3[C@@H](CC[C@@H]4C[C@H](O)CC[C@]34C)[C@@H]1CCC2=O (stereo partly specified)	37
O=C(Nc1ccccc1F)c1cc2cccnc2n(Cc2ccc(Cl)cc2)c1=O	30
CC(C)Cc1ccc(C2NCCc3[nH]cnc32)s1 (stereo unspecified)	0
